# TCR act – activates T cell receptor signaling. AID 504894. 330,000 tested, under 10 active. Potency, µM (series often up to 9.22 µM), for the others: at the top dose activation of IL-2 secretion, hits mostly activators. primary human leukocytes, anti-CD3, IL-2 HTRF, 48 h; further: % of control where 0% means no effect
#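 Activity was scored as IL-2 release from primary human leukocytes given only a TCR signal (a-CD3 beads) plus compound for 48 hr. Detection used a two-antibody HTRF format read at 665nm.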
# PKM2 activator – activators of human pyruvate kinase M2. Potency, µM (series often up to 57.5 µM), without a hit: at the top dose activation, hits mostly activators. P14618. purified PKM2, Kinase-Glo ATP luminescence, activation; response scale: 0% is enzyme alone, no compound. 0.34% of 260,000 active; further: potency means the concentration at half of the fitted maximal effect; on the % scale 0 is the no-effect control and ±100 the full control effect; nearly all actives have a fitted effect of over 55% in size
# Target sequence (P14618 whole entry, looked up): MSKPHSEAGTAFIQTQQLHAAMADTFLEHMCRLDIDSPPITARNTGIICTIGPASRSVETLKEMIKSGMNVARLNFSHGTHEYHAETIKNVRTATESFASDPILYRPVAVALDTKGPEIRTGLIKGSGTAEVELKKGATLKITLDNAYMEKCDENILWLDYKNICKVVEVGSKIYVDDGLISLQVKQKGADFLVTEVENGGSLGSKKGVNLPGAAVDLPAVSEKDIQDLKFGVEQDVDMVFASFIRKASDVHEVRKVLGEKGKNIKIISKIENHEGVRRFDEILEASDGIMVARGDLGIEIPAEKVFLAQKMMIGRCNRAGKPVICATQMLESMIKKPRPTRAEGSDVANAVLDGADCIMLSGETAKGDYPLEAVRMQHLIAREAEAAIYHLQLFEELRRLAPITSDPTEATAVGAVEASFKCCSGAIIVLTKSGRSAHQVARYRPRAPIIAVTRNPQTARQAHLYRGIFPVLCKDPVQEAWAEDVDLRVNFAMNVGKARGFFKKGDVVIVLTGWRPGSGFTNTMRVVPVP
#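 Kinase-Glo luminescence reports ATP generated from ADP (0.1 mM) and PEP (0.5 mM) by purified hPK-M2 after 1 h at room temperature, pH 7.2 imidazole buffer; intermediate enzyme activity allows detecting inhibitors and activators.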
# TSHR antag – human thyrotropin receptor antagonism; P16473; 0.2% of 330,000 active; TSHR-expressing cells, TSH-stimulated cAMP HTRF, 2 h; active compounds read low; AID 504810; activity change, negative = inhibition, % at 11.5 µM;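 active means activity change below a set negative limit, meaning inhibition stronger than a set level, cut at about -70% in these data; inconclusive means activity change between two set negative limits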; further: on the % scale 0 is the no-effect control and ±100 the full control effect
#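 Freshly harvested TSHR cells receive pin-tooled compound, then EC80 TSH at 4nM final. After 2 hours at 37 deg C, antibody in lysis buffer and cAMP-d2 are added; 30 minutes at ambient temperature precede the HTRF read.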
# uPA generation – blocks generation of uPA at the cell surface; cell surface uPA generation assay, qHTS; Potency, µM (highest dose often 38.3 µM), without a hit: at the highest dose activity change, negative = inhibition, usual class: inhibitors; 0.31% of 330,000 active; AID 540303; active means well fitted inhibition curve with a large enough effect; inconclusive means small, poorly fitted or top-dose-only effect; inactive means no such curve, though single readings can be large or run the other way; tested in mouse RAW 264.7 cells; further: potency means the concentration at half of the fitted maximal effect; on the % scale 0 is the no-effect control and ±100 the full control effect; nearly all actives have a fitted effect of over 55% in size
# * hit, by the source's call; ? = inconclusive; · = no result shown; [ ] = another dose, or the depositor's remark. Shown are actives, neighbours in structure and some others; about 0.75% of the full set was active somewhere. Unless noted, the call rests on the fitted dose curve; in most records, active means well fitted curve in the direction sought with a large enough effect; inconclusive means small, poorly fitted or top-dose-only effect, or another doubt; inactive means no such curve, though single readings can be large; an effect the other way counts as inactive or inconclusive.
SMILES,TCR act,PKM2 activator,TSHR antag,uPA generation
O=C(CCOc1ccccc1)Nc1ccc(S(=O)(=O)Nc2ncccn2)cc1,57%,·,-7,3%
O=C(Nn1cnnc1)C(c1ccccc1)c1ccccc1,-8%,32µM*,-43,5%
Cc1ccc2nc(Cl)c(/C=N/Nc3ccc(C(=O)O)cc3)cc2c1,-8%,0%,6,4µM*
O=C1CC(c2ccc3c(c2)OCCO3)Oc2ccccc21 (stereo not drawn),-4%,1%[0.46 µM],2,12%
C[C@@H](CO)NC(=O)c1ccc2c3n(nc2c1)-c1ccc(Cl)cc1CO3,5%,-4%,-1,4.5µM*
COCCN(CCOC)c1nc(C)nc2c1nc(-c1ccccc1)n2CCN(C)C,·,1%,·,·
O=C(CN1C(=O)c2ccccc2S1(=O)=O)c1ccc2c(c1)OCCCO2,-3%,1%,-10,-8%
CCOC(=O)C1(Cc2ccc(OC)cc2)CCN(C(=O)c2ccoc2C)CC1,6%,2%,4,-10%
CCOC(=O)C1(Cc2ccc(OC)cc2)CCN(C(=O)c2ccc3[nH]ccc3c2)CC1,1%,-2%,-3,11µM*
CCCn1c(C)nc2c(N(CCOC)CCOC)nc(C)nc21,·,-1%,·,·
CC(=O)c1cccc(Nc2c3c(nc4ccccc24)CCC3)c1,5%,·,-4,0.79µM*
O=C(c1ccc2c(c1)OCCO2)N1CCN(c2ccc([N+](=O)[O-])cc2)CC1,·,-7%,-4,·
O=C1c2cccnc2C(=O)N1Cc1ccc(S(=O)(=O)N2CCN(c3ccc(Cl)cc3)CC2)cc1,1%,·,-135*,4%
Cc1scc(C(=O)N/N=C/c2ccsc2)c1C,1%[46.1 µM],1%,3,6.3µM*
CCOC(=O)C1(CCOc2ccccc2)CCN(Cc2cccc(OC)c2O)CC1,-13%,-1%,-113*,-7%
CC1(OC(=O)c2ccc(Cl)nc2)C(=O)C=c2cc(-c3ccsc3)ncc2=C1OC(=O)C1CCCC1 (stereo not drawn),·,0%[11.5 µM],·,·
O=C(O)c1ncn(Cc2ccc(Br)cc2)c1C(=O)O,4%,?,-3,1%
COc1ccc2c(CC(=O)N3CCN(S(=O)(=O)c4cccs4)CC3)coc2c1,·,22µM*,4,1%
COc1ccccc1NS(=O)(=O)c1cccc(C(=O)N2CCN(C/C=C/c3ccccc3)CC2)c1,-2%,3%,-4,12%
Oc1ccc(-c2nc3ccccc3s2)cc1,-4%,-23%,0,6.3µM*
CN(C)CCN1C(=O)NC(C)(c2ccc([N+](=O)[O-])cc2)C1=O (stereo not drawn),-1%,-6%,-9,0%
CC(=O)Nc1ccc2c(c1)CCc1ccccc1-2,-4%,·,10,-5%
COc1ccc(N(C(=O)C(C)C)S(=O)(=O)c2ccc3ccccc3c2)cc1,2%,1%,19,1.8µM*
N#C/C(=C\Nc1ccc(Cl)cn1)S(=O)(=O)c1ccccn1,8%,10µM*,7,10%
COc1ccccc1C(=O)Nc1ccc(S(=O)(=O)N2CCc3ccccc32)cc1,0%,6%,-5,12%
SMILES,TCR act,PKM2 activator,TSHR antag,uPA generation
COc1ccc(Cl)cc1S(=O)(=O)N1CCCC(C(=O)N2CCOCC2)C1 (stereo not drawn),-3%,-8%,39,-4%
CC(C)c1ccc(-n2c(-c3ccccc3)c[n+]3c2CCc2ccccc2-3)cc1,-1%,-3%,-36,?
Cc1cc2[nH]c(=O)c(=O)[nH]c2cc1S(=O)(=O)Nc1ccccc1F,-2%,10µM*,10,-14%
Nc1nn(-c2ccccc2)c(N)c1N=Nc1ccccc1,0%[46.1 µM],2%,-7,5µM*
Cc1cc([N+](=O)[O-])ccc1-c1ccc(C2Nc3ccccc3C(=O)N2O)o1 (stereo not drawn),8%,14µM*,13,·
COc1c(C)cc(C(=O)C2CCCN(C(=O)c3ccc4cc[nH]c4c3)C2)cc1C (stereo not drawn),6%,-2%,1,7%
Cc1nn(CC(=O)N2CCN(c3ccccn3)CC2)c(=O)c2cc3sccc3n12,-8%,·,0,-9%
CC(=O)c1ccc(OCCn2c(SCC(=O)O)nc3ccccc32)cc1,-3%,0%,-6,11%
O=C(O)c1ccc2c(c1)C(=O)N([C@H](Cc1ccc3ccccc3c1)C(=O)O)C2=O,·,·,9,·
COc1ccc(-c2nc3ccccc3s2)cc1,-1%,-40%,-11,3.5µM*
COc1ccc(-n2c(-c3ccc(Br)cc3)c[n+]3c2CCc2ccccc2-3)cc1,0%[46.1 µM],0%,-16,5µM*
COc1cc([N+](=O)[O-])cc(/C=N/NC(=O)Cn2nccc2C)c1O,-6%,0%,-7,-5%
COc1ccccc1S(=O)(=O)N1CCN(S(=O)(=O)c2ccccc2C#N)CC1,-4%,2µM*,5,-2%
Cc1ccc(S(=O)(=O)N2CCCCC2CCNC(=O)C(=O)NCCc2ccco2)cc1 (stereo not drawn),-13%,·,-6,1µM*
c1ccc2c(CCNc3ncnc4nc[nH]c34)c[nH]c2c1,2%[46.1 µM],14%,-12,2.8µM*
COc1ccc(C(=O)N(C)Cc2cnn(Cc3ccccc3)c2)cc1S(=O)(=O)N1CCOCC1,·,·,-36,2µM*
O=[N+]([O-])c1ccc(COP(=O)(O)OCc2ccc([N+](=O)[O-])cc2)cc1,2%,·,·,9%
Cc1nnc(N2C(=O)c3cccc4c([N+](=O)[O-])ccc(c34)C2=O)s1,·,0%,?,10µM*
CCn1c(SCC(=O)N2CCN(c3ccccc3)CC2)nnc1-c1c[nH]c2ccccc12,1%,-2%,-7,7.9µM*
CCN(CC)c1ccc(NC2=C(Cl)C(=O)c3ccccc3C2=O)cc1,-1%[46.1 µM],-6%,-93*,-2%
C(=N\Nc1ccc2ccccc2n1)/c1ccc2c(c1)OCCO2,5%,-14%,-7,2.2µM*
CN(c1ccccc1)S(=O)(=O)c1ccc(NC(=O)c2ccccc2)cc1,2%[46.1 µM],-6%,-13,4%
CCC(C)(C)n1nnnc1C(c1cc2cc(C)cc(C)c2[nH]c1=O)N1CCN(C(=O)c2ccco2)CC1 (stereo not drawn),·,14µM*,-5,-2%
CC12CCC(=O)N1C(C(=O)OCc1c(Cl)cccc1Cl)CS2 (stereo not drawn),-3%,1%,-9,1%
CC(=O)Nc1ccc(S(=O)(=O)Nc2c(NC3CCCCC3)c3ccccc3oc2=O)cc1,-2%,·,-89*,1%
SMILES,TCR act,PKM2 activator,TSHR antag,uPA generation
Cc1ccc(-n2c(SCC(=O)N/N=C/c3ccccc3C(=O)O)nnc2-c2ccc(Cl)cc2)cc1,2%,-1%,-1,1%
COc1ccc(NC(=O)C2CC3CCC2C3)c(OC)c1 (stereo not drawn),-7%,·,·,-1%
CCN(C(=O)COc1cc(OC)ccc1C(C)=O)C1CCS(=O)(=O)C1 (stereo not drawn),·,·,6,-1%
COc1cc2c(-c3ccc4[nH]ccc4c3)c(-c3ccc(C#N)cc3)oc(=O)c2cc1OC,9%,·,-22,2.5µM*
COc1ccc(S(=O)(=O)N2CCc3ccccc32)cc1C(=O)Nc1ccc(C(N)=O)cc1,-7%,·,-5,14µM*
CCOc1ccc(Cc2nnc(SCC(=O)Nc3c(C)cccc3C)[nH]c2=O)cc1,-48%,·,4,2%
